Data as given in PubChem BioAssay AID1211 (NMMLSC, 2008).
Calls of active or inactive are those of the source. No rule for the calls is given here.

Target: Estrogen receptor (Homo sapiens) (UniProt P03372)
Test: displacement of fluorescent estrogen from ERalpha – cell-based, Cos7 ERalpha-GFP, flow cytometry, primary screen (AID 1211);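 also: 0% = DMSO vehicle wells and 100% = no E2-Alexa633 signal left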
Details: fluorescent ligand competition, stronger effect = higher value

Estrogen receptor (Homo sapiens), sequence (P03372 whole entry, looked up): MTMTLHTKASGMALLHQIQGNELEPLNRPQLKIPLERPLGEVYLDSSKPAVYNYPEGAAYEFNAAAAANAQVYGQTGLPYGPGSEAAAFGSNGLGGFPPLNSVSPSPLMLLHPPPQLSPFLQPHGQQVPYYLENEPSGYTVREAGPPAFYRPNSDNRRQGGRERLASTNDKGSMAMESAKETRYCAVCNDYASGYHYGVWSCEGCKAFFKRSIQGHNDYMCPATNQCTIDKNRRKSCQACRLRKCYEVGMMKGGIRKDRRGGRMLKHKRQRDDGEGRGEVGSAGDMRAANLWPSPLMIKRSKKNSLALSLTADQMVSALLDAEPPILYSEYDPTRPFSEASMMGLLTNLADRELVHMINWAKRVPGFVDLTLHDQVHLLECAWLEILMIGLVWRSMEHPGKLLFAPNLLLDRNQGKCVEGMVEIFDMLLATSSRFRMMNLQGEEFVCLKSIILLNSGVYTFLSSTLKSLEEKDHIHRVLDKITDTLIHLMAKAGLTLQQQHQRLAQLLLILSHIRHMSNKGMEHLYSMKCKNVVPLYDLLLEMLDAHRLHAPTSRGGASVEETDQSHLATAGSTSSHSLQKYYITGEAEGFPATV

Row | SMILES | inhibition of ligand binding (at 10 µM) | inhibition of ligand binding (binding inhibition, at 0.1 µM) [%]
1 | NC(=O)c1cccc2c1C(=O)N(C1CCCCC1)C2 | 26% (inactive) | 39
2 | Cc1cc(Cl)ccc1OCC(=O)OC(C)C(=O)N(C)C (stereo unspecified) | 30% (inactive) | 53
3 | Cc1ccc(S(=O)(=O)Cc2ccc(C(=O)N3CCc4ccccc4C3)o2)cc1 | 54% (inactive) | 57
4 | CC(=O)c1ccc(NC(=S)N2CCC(O)CC2)cc1 | 30% (inactive) | 23
5 | O=C(CCCn1c(=S)[nH]c2cc3c(cc2c1=O)OCO3)N1CCN(c2ccc(Cl)cc2)CC1 | 30% (inactive) | 27
6 | COc1ccc2c(c1)C1C=CCC1C(c1cc3c(cc1Br)OCO3)N2 (stereo unspecified) | 0% (inactive) | 10
7 | COc1ccccc1/C=c1\sc2nc(-c3ccco3)nn2c1=O | 40% (inactive) | 25
8 | COc1ccc(C2C=C(c3ccc(Cl)cc3)Nc3nc(NC(C)=O)nn32)cc1 (stereo unspecified) | 42% (inactive) | 22
9 | CSC1=N/C(=C\c2ccc(Br)o2)C(=O)S1 | 12% (inactive) | 13
10 | CNc1nnc(-c2cc3cc(Cl)ccc3oc2=O)s1 | 29% (inactive) | 58
11 | c1ccc(Cc2nnc3sc(-c4ccco4)nn23)cc1 | 34% (inactive) | 12
12 | CCOC(=O)Cc1cc(-c2ccc(O)cc2)nc2ccc3ccccc3c12 | 37% (inactive) | 15
13 | COc1cc(OC)cc(C(=O)NC2CCN(C(=O)N3c4ccccc4Sc4ccccc43)CC2)c1 | 6% (inactive) | 22
14 | CCN(CC)c1ccc(-c2nn3c(-c4ccccc4OC)nnc3s2)cc1 | 40% (inactive) | 25
15 | COc1ccc(/C=N/NC(=O)c2nc(-c3ccccc3)cc(-c3ccccc3)n2)cc1O | 56% (active) | 97
16 | CCOC(=O)C1CCCN(C(=O)c2ccc(CS(=O)(=O)c3ccc(C)cc3)o2)C1 (stereo unspecified) | 30% (inactive) | 6
17 | Cc1ccc2occ(C3NC(C(=O)O)CS3)c(=O)c2c1 (stereo unspecified) | 39% (inactive) | 27
18 | COc1ccccc1NC(=O)c1ccccc1NC(=O)c1cc(Cl)ccc1NC(=O)c1ccco1 | 32% (inactive) | 3
